Assay results reported in PubChem BioAssay (NCI).
This is part of a sample that, as a whole, favours compounds with a hit. Of some 83,000 tested, about 20% had one in any assay.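 The endpoint reported here, percent growth, reads 100 for growth as untreated, 0 for no net growth and -100 for all cells dead.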 A number with no mark means an inactive call. Active and inactive are the calls of the source. How the source made its calls: active means growth percent below 10; inactive means the rest.

Legend:
Experiment in all cases: NCI-60 one-dose screen, 48 h (100 = growth as untreated, 0 = no growth, -100 = all killed)
Settings in all cases: 10 µM unless noted
[1] = test system: NCI-H23 lung
[2] = test system: NCI-H226 lung
[3] = test system: NCI-H322M lung
[4] = test system: HOP-62 NSCLC
[5] = test system: NCI-H460 lung
[6] = test system: HOP-92 NSCLC
[7] = test system: NCI-H522 lung
[8] = test system: A549/ATCC NSCLC
[9] = test system: 786-0 renal
[10] = test system: COLO 205 colon
[11] = test system: DU-145 prostate
[12] = test system: K-562 leukemia
[13] = test system: MALME-3M melanoma
[14] = test system: RXF 393 renal
[15] = test system: SF-268 CNS
[16] = test system: SF-295 CNS
[17] = test system: SF-539 CNS
[18] = test system: UACC-257 melanoma
[19] = test system: M14 melanoma

| SMILES | growth [1] | growth [2] | growth [3] [%] | growth [4] | growth [5] | growth [6] | growth [7] | growth [8] | growth [9] | growth [10] | growth [11] | growth [12] | growth [13] | growth [14] | growth [15] | growth [16] | growth [17] | growth [18] | growth [19] |
| --- | --- | --- | --- | --- | --- | --- | --- | --- | --- | --- | --- | --- | --- | --- | --- | --- | --- | --- | --- |
| N#Cc1c(-c2cccc3ccccc23)cc(-c2cccc(OCC(=O)O)c2)[nH]c1=O | 97.7% | 93.6% | 96.1 | 105% | 101% | 98.6% | 97.9% | 94.6% | 101% | 106% | 105% | 94.2% | 87.3% | 105% | 96.6% | 101% | 95.5% | 97.8% | 93.6% |
| N#Cc1c(-c2cccc(O)c2O)cc(-c2ccc3ccccc3c2)[nH]c1=O | 52.1% | 68.3% | 72.7 | 49.2% | 41.7% | 28% | 51.3% | 84.9% | 64.1% | 84% | 57% | 67.1% | 59.1% | 39.3% | 58.6% | 83.6% | 28.8% | 99.9% | 65.1% |
| COc1cc(CNC(=O)/C=C/c2ccc3c(c2)OCO3)ccc1OCc1cn(-c2cccc(C(F)(F)F)c2)nn1 | 1.63% (active) | -44.8% (active) | 26.4 | 1.47% (active) | 29.2% | -37.5% (active) | 27% | -3.39% (active) | -44.7% (active) | 25.3% | 30% | 24.7% | -11.9% (active) | -28.9% (active) | 39% | -20.7% (active) | -81.2% (active) | 18.1% | 4.8% (active) |
| N#Cc1c(-c2cccc(Cl)c2Cl)cc(-c2c[nH]c3ccccc23)[nH]c1=O | 70.2% | 8.48% (active) | 76.5 | 80.1% | 85.6% | -0.53% (active) | 70.2% | 67.2% | 16.9% | 105% | 68.1% | 30.1% | 54.4% | 36.8% | 89.7% | 51.7% | 68.1% | 101% | 34.7% |
| C=C1CC[C@@H]2[C@]3(C)COC(c4cn[nH]c4-c4ccc(OC)cc4)O[C@@H]3CC[C@@]2(C)[C@@H]1C/C=C1/C(=O)OCC1O (some centres not stated) | -12.6% (active) | -45% (active) | 32.6 | -56.9% (active) | -49.6% (active) | -34.5% (active) | -18.4% (active) | 7.46% (active) | -89.7% (active) | -83.1% (active) | -27.2% (active) | -31.2% (active) | -62.1% (active) | -58.5% (active) | 3.8% (active) | -41.9% (active) | -87.2% (active) | -24.6% (active) | -50.9% (active) |
| O=C(N/N=C/c1ccc(-c2ccc(O)cc2)s1)c1[nH]c2ccc(Br)cc2c1-c1ccccc1 | 7.67% (active) | 27.6% | 29.8 | 21.2% | -18.3% (active) | -24.8% (active) | 18.6% | 23.8% | -28% (active) | -32.9% (active) | 30.1% | 2.31% (active) | -2.08% (active) | -29.5% (active) | 28.9% | 0.137% (active) | -57.2% (active) | 53.9% | 9.8% (active) |
| Nc1cc2ccccc2c(=O)n1NC(=O)c1ccc(I)cc1 | 97.3% | 99.9% | 98.6 | 98.5% | 100% | 106% | 93.1% | 94.6% | 99.3% | 105% | 102% | 90.4% | 97.4% | 108% | 94.9% | 97.6% | 96.5% | 93.3% | 102% |
| CSc1ccccc1NC(=O)c1ccc2nnn(/C(C#N)=C/c3ccccn3)c2c1 | -96.6% (active) | -94.6% (active) | 40.5 | 6.29% (active) | -44% (active) | -80.8% (active) | -96.4% (active) | -27.2% (active) | -98.5% (active) | -83.1% (active) | -97.9% (active) | 1.03% (active) | -94.7% (active) | -98.8% (active) | 6.52% (active) | 2.24% (active) | -100% (active) | -89.8% (active) | -93.6% (active) |
